Apoferritin bind = binds horse apoferritin like a general anesthetic; P02791; Potency, µM (series often up to 77.5 µM), most hits filed as inhibitors; AID 485281; 0.074% of 350,000 active; apoferritin/1-aminoanthracene competitive binding, fluorescence; note: nearly all actives have a fitted effect of over 20% in size
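In PBS, apoferritin at 10 uM is loaded with 1-AMA from a 50% saturated solution. After 10 min of compound exposure at ambient temperature, reduced 535 nm fluorescence indicates probe displacement.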
mIDH1 inhibitor = inhibitors of human mutant IDH1 R132H; O75874; IDH1-R132H enzyme, NADPH consumption, diaphorase/resazurin fluorescence; Potency, µM (doses to about 76.6 µM), actives largely listed as inhibitors; 0.093% of 390,000 active; AID 602179; note: nearly all actives have a fitted effect of over 65% in size
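IDH1-R132H (0.5 ug/mL dispensed) in pH 7.5 Tris buffer was preincubated 30 min with compound, then given a substrate mix of 0.016 mM NADPH and 2 mM alpha-KG for 80 min at room temperature; remaining NADPH was read by diaphorase/resazurin fluorescence.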
hERG WT inh = blocks the wildtype human KCNH2 potassium channel; U2OS, BacMam KCNH2, thallium flux FluxOr; hits give low values; activity change, % at 1.84 µM; 0.37% of 340,000 active;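 active = maximum activity change below -70%; inconclusive = maximum activity change between -70% and -50%; inactive = maximum activity change above -50%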
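U2OS cells were transduced with wild-type KCNH2 virus (2.03 x 10^8 / mL) for 4 h at room temperature, then cultured overnight at 37 C. Thallium flux was read with FluxOr dye. Rate constants were normalized to DMSO controls.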
KCNH2 3.1 block = blocks the human KCNH2 3.1 channel isoform | U2OS KCNH2 3.1, thallium flux FluxOr; hits give low values | activity change, % (tested at about 1.8 µM) | 0.95% of 340,000 active;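 active = maximum activity change below -70%; inconclusive = maximum activity change from -70% to -50%; inactive = maximum activity change above -50%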;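 note: thallium influx rate constant from kinetic fluorescence after stimulation buffer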
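We transduce U2OS cells with the mutant 3.1 virus, culture them overnight, load FluxOr with Red40 quencher for 45 min, then add stimulation buffer and read kinetically for 2 min to derive a normalized rate constant.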
ASM inhibitor = blocks human secretory acid sphingomyelinase | P17405 | placental ASM, HMU-PC fluorogenic substrate, 60 min | Potency, µM (top dose mostly 57.5 µM), usual class: inhibitors | 0.006% of 340,000 active | AID 504937
Target sequence (P17405 47-631 limits assumed): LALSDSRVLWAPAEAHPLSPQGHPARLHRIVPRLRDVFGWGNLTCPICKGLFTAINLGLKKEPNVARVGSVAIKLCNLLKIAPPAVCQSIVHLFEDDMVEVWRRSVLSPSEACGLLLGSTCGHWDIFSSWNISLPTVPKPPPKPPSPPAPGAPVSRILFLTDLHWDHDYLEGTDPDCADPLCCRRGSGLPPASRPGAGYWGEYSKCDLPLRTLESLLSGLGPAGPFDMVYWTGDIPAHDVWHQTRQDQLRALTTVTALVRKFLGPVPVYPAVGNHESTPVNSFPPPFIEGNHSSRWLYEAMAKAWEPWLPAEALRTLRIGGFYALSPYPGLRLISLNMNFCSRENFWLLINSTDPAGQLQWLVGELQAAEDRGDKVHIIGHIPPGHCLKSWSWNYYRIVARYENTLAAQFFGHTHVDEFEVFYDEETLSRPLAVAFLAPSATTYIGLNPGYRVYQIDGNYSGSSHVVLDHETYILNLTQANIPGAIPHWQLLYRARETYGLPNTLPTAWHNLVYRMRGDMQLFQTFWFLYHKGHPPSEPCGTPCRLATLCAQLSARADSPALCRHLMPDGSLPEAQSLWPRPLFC
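HMU-PC0 cleavage (9 uM final) by human placental ASM, 60 min at 37 °C following 10 min compound exposure at RT; stopped at pH 10, fluorescence Ex 386/Em 447 nm.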
A number is an active result; – = inactive; ? = inconclusive; · = no result given. An excerpt weighted towards active compounds, which were near 1.2% of everything screened. Unless noted, calls come from the whole dose curve; as a rule, active = well fitted inhibition curve with a large enough effect; inconclusive = small, poorly fitted or top-dose-only effect; inactive = no such curve, though single readings can be large or run the other way.

SMILES | Apoferritin bind | mIDH1 inhibitor | hERG WT inh | KCNH2 3.1 block | ASM inhibitor
CCc1ccc(Nc2cc(C(=O)NCCCN3CCOCC3)c3ccccc3n2)cc1 | – | – | – | -74.4 | –
Cc1cccc(N2CCN(c3nc4ccc(C(=O)c5ccccc5)cc4n4cnnc34)CC2C)c1 (centres undefined) | – | – | · | · | ·
Nc1cc([N+](=O)[O-])ccc1Nc1ccccc1 | 16µM | – | – | – | –
CC(=O)Nc1ccc(S(=O)(=O)N2CCC(C(=O)NCCc3c[nH]c4ccccc34)CC2)cc1 | – | – | – | -133.4 | –
CCOc1ccc(C(c2c(O)cc(C)n(Cc3ccco3)c2=O)N2CCCCC2)cc1 (centres undefined) | – | – | · | · | ·
COc1ccc(Cl)cc1NC(=O)CC(=O)Nc1cc(Cl)ccc1OC | – | – | – | – | –
O=C(NCCc1ccccc1)c1ccc(-c2ccc(F)cc2)o1 | – | – | – | – | –
CC1N(C(=O)N(C)C)CCN1S(=O)(=O)c1ccccc1 (centres undefined) | – | – | – | – | –
COc1ccc(NC(=O)CSc2nc3c(c(=O)n2-c2ccccc2OC)SCC3)cc1 | – | – | – | – | –
CCOc1ccccc1NC(=O)C(c1ccccc1)N1CCN(CC(=O)N2CCCC2)CC1 (centres undefined) | · | – | – | -72 | –
NCC1O[C@@H](O[C@H]2C(O)C(O[C@@H]3C(O[C@H]4OC(CO)C(O)C(O)C4N)C(N)CC(N)[C@H]3O)O[C@@H]2CO)C(N)C(O)C1O (some centres undefined) | – | · | · | · | ·
Cc1cc(-c2ccccc2)nc2c(Br)c(C(=O)O)nn12 | · | – | – | -82 | –
CCC/C(=N\NC(=O)CNC(=O)c1ccc(Cl)cc1)c1ccccc1 | 16µM | – | – | – | –
CCOc1cc(CNCCc2ccc(S(N)(=O)=O)cc2)ccc1OCc1ccccc1 | ? | – | – | · | –
CCOc1ccc(CCNC(=O)c2sc3ncccc3c2-n2cccc2)cc1OCC | – | – | · | · | ·
C=CCN(CC=C)S(=O)(=O)c1ccc(NC(=S)NC(=O)c2ccc(-c3ccccc3)cc2)cc1 | ? | – | – | – | –
NS(=O)(=O)c1ccc(CNC(=O)c2cc(-c3cccnc3)nc3ccccc23)cc1 | – | – | – | -159.1 | –
Cc1cccc(OCCCc2c(C)n[nH]c2C)c1 | ? | – | – | -75.0 | –
CC(C)NC(=O)CNc1ccc(C(F)(F)F)cc1[N+](=O)[O-] | – | – | – | – | –
O=C(CNC(=O)c1cccs1)OCC(=O)c1ccc2ccccc2c1 | 14µM | – | – | – | –
COc1ccc(CN2CC[C@H]3C=CCc4cccc(c43)C2)cc1 | · | – | – | -85 | –
CCOc1ccccc1NC(=O)C1CCCC1 | · | – | -84 | – | –
Cc1ccc(C(=O)N/C(=C\c2cccc([N+](=O)[O-])c2)C(=O)NCc2ccncc2)cc1 | – | – | – | -86.3 | ·
COc1ccccc1-n1cnc2cc(C(=O)NC3CCCC3)ccc21 | – | – | – | -90.6 | –
CSc1ccccc1NC(=O)COC(=O)Cc1ccsc1 | · | – | – | -97 | –
SMILES | Apoferritin bind | mIDH1 inhibitor | hERG WT inh | KCNH2 3.1 block | ASM inhibitor
O=C(CN1CCN(C(c2ccccc2)c2ccccc2)CC1)N1CCOCC1 | – | – | – | – | –
Cc1ccc(-c2n[nH]c3c2C(c2cccs2)N(c2ccc(Cl)cc2)C3=O)cc1 (centres undefined) | – | – | · | · | ·
Cc1ccc(C(=O)N(Cc2ccc(N(C)C)cc2)CC2CCCO2)cc1 (centres undefined) | – | – | · | · | ·
O=C(NC1CCCCC1)C(c1ccc(F)cc1)N(C(=O)Cc1ccsc1)c1ccc(F)cc1 (centres undefined) | – | – | – | – | –
CCC1(CC)SCCNC1=O | · | – | -281.9 | – | –
COc1ccc(/C=C/C(=O)NC(=S)Nc2ccc(N3CCN(C(C)=O)CC3)cc2)cc1 | – | – | -174 | – | –
CC(C)NC(=O)c1ccccc1N(Cc1ccccc1)S(C)(=O)=O | – | – | – | -75 | –
O=C(Nc1nncs1)c1cc(-c2ccco2)nc2ccccc12 | · | – | -73 | – | –
CCN(CC)c1ccc(/C=C/C(=O)C2C(=O)C=C(C)OC2=O)cc1 (centres undefined) | – | – | ? | -78.2 | –
Cc1ccc(C2c3[nH]c4ccccc4c3C[C@H]3C(=O)N(c4ccccc4C(=O)NCCCN4CCOCC4)C(=O)N23)cc1 (some centres undefined) | – | – | – | – | –
COc1ccc(OCC(=O)NNC(=O)CCc2ccccc2)cc1 | – | – | – | – | –
CCOc1ccccc1NC(=S)NC(=O)C1CCCCC1 | – | – | – | – | –
NC(=O)CC(NC(=O)c1ccccc1)c1ccc(N2CCN(c3ccccn3)CC2)c([N+](=O)[O-])c1 (centres undefined) | – | – | – | -129.6 | –
COc1ccc(SC[C@H](CC(C)C)N2CCN(CCc3ccccc3)CCC2=O)cc1 | – | – | -75 | -106 | –
CCCC(=O)N(CCN1CCOCC1)c1nc2c(C)ccc(C)c2s1 | – | – | – | -85 | –
Cc1ccc(SC[C@H](c2ccccc2)N2CCN(C)CCC2=O)cc1 | – | – | · | · | –
CCCn1c(-c2ccc(F)cc2)nc2c(NCC(C)(C)CN(C)C)nc(C)nc21 | – | · | · | · | ·
CC(C)C(=O)c1ccc(O)c(O)c1 | – | – | – | -84.8 | –
CN1CCN(CCOC2Cc3ccccc3Sc3ccc(Cl)cc32)CC1 (centres undefined) | – | – | ? | -91 | –
Cn1c(=O)c(NCCc2ccccc2)c2c3c(cccc31)C(=O)c1ccccc1-2 | – | – | -70 | -83 | –
CN(C)c1ccc(CNC(=O)c2cc3ccccn3n2)cc1 | – | – | · | · | ·
O=C(COC(=O)C1CC2CCCC(C1)C2=O)Nc1ccc(F)c(Cl)c1 (centres undefined) | · | – | – | – | –
COc1ccc(C2=NC(c3ccc(Cl)cc3)C(c3ccc(Cl)cc3)N2C(=O)N2CCNC(=O)C2)c(OC(C)C)c1 (centres undefined) | – | · | · | · | ·
Cc1ccc(SC[C@H](CC(C)C)N2CCN(CCc3ccccc3)CCC2=O)cc1 | – | – | · | · | –
CCC(Cc1ccccc1)NC(=O)c1csc2c1CCCCC2 (centres undefined) | – | – | · | · | ·
CCC(=O)Nc1ccc(C(=O)CSc2nnc(-c3ccc(NS(=O)(=O)CC)cc3)o2)cc1OC | – | – | -92 | – | –
O=C(CSc1nc2ccccc2c(=O)n1Cc1ccc(Cl)cc1)NCc1cccs1 | – | – | – | -82 | –
Fc1ccc(C2CC(c3ccco3)n3ncnc3N2)cc1 (centres undefined) | – | – | -130 | -175 | –

Source: PubChem BioAssay
